One may read the AC50 as the concentration at which the activity in the assay is half-maximal.

Results filed as inconclusive are left out. Activity calls are given as the source filed them. The calls were made as follows, unless noted: active = hit-call score of the fitted dose curve at least 0.9, where 1 is the maximum; inactive = score below 0.9.

Test [1] is described as follows: ATG_AP_2_CIS: Attagene CIS-FACTORIAL HepG2 Assay for human Activator Protein 2 (AP-2) (AID 2282932). Conditions: HepG2 AP-2 cis-reporter, Attagene transcription factor profiling; actives raise or lower the signal. In outline:
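Assay in transfected HepG2 with promoter-regulated reporters, 24 h incubation after dosing. Signal is reporter mRNA fluorescence (RT-PCR, capillary electrophoresis), analysed for both increases and decreases relative to DMSO controls.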

In test [2] the target is Transcription factor E2F1 (Homo sapiens) (UniProt Q01094). The test is described as follows: ATG_E2F_CIS: Attagene CIS-FACTORIAL HepG2 Assay for human E2F Transcription Factor 1 (AID 2282935). The settings on record: HepG2 Attagene cis-reporter, E2F reporter RNA transcripts; actives raise or lower the signal. Summed up:
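In this cis-factorial format, endogenous factor activity drives transfected reporters in HepG2; transcripts collected at 24 h are quantified by fluorescence after RT-PCR and capillary separation.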

The nature of test [3]: ATG_M_61_CIS: Attagene CIS-FACTORIAL HepG2 Assay for M61 Transcription Factor (Internal Marker) (AID 2282937). Conditions: HepG2 Attagene CIS-FACTORIAL M61 internal marker reporter; actives raise or lower the signal. Summed up:
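Readout is reporter mRNA by RT-PCR, fluorescent primer extension and capillary electrophoresis, with gain or loss fitted relative to DMSO. Transfected HepG2 cells carrying endogenous-TF-driven cis reporters were exposed to chemicals for 24 hours.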

Test [4] is described as follows: ATG_EGR_CIS: Attagene CIS-FACTORIAL HepG2 Assay for human Early Growth Response 1 (EGR1) (AID 2282938). Conditions: HepG2 Attagene CIS-FACTORIAL EGR reporter mRNA; actives raise or lower the signal. Summed up:
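After 24 h compound exposure, RNA from reporter-transfected HepG2 cells was reverse-transcribed, PCR-amplified, fluorescently labelled and resolved by capillary electrophoresis. EGR1 reporter transcript changes, up or down, were fitted against DMSO, reflecting endogenous transcription-factor activity.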

A short description of test [5]: ATG_Ets_CIS: Attagene CIS-FACTORIAL HepG2 Assay for human Erythroblast Transformation Specific (ETS) (AID 2282941). Conditions: HepG2 ETS cis-reporter transcription, actives raise or lower the signal. Summed up: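 Endogenous transcription factor activity read as reporter mRNA via RT-PCR and capillary electrophoresis, with gain or loss fitted bidirectionally against DMSO. Human HepG2 liver cells, transiently transfected CIS reporter constructs, 24 h exposure.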

For test [6], the target named is Hepatocyte nuclear factor 3-beta (Homo sapiens) (UniProt Q9Y261). The test can be described thus: ATG_FoxA2_CIS: Attagene CIS-FACTORIAL HepG2 Assay for human Forkhead box A2 (FOXA2) (AID 2282942). Conditions: HepG2 cis-reporter transcription factor activity, 24 h; actives raise or lower the signal. Summed up: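 Endogenous transcription factor activity is captured via cis-element-driven reporter transcripts in transfected HepG2. Total RNA taken at 24 h post-dosing; labelled RT-PCR products resolved by capillary electrophoresis. Gain or loss fitted versus DMSO.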
Sequence of Hepatocyte nuclear factor 3-beta (Homo sapiens) (Q9Y261 whole entry, looked up): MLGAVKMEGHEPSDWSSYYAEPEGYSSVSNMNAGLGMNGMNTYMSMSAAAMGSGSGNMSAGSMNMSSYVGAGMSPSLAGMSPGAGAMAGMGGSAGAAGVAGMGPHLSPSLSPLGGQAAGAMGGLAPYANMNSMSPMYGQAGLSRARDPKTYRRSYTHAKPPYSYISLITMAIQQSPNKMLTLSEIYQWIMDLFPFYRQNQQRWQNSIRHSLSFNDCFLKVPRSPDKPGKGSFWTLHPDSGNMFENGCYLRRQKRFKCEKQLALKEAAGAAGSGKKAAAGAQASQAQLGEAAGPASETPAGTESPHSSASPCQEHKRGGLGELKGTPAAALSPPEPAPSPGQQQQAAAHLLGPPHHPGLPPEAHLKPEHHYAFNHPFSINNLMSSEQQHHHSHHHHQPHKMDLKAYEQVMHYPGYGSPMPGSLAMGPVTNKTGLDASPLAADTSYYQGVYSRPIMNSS

A short description of test [7]: ATG_FoxO_CIS: Attagene CIS-FACTORIAL HepG2 Assay for human Forkhead box O (FoxO) (AID 2282943). Conditions: HepG2 Attagene cis-reporter, FoxO element, mRNA; actives raise or lower the signal. Summed up:
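24 h chemical exposure, HepG2 with transient cis-MRTU transfection. RNA extraction, oligo(dT) RT, reporter-specific PCR, primer-extension labelling, HpaI digestion, CE fragment analysis; bidirectional fit, DMSO baseline.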

Test [8] in a line: ATG_RORE_CIS: Attagene CIS-FACTORIAL HepG2 Assay for human RAR-related Orphan Receptor Element (RORE) (AID 2282959). Conditions: HepG2 Attagene cis-factorial RORE reporter, mRNA; actives raise or lower the signal. Summed up:
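RORE reporter transcripts reflecting endogenous factor activity were read after 24 h compound exposure of transfected HepG2 cells, using reverse transcription, PCR, fluorescent labelling and capillary electrophoresis sizing. Gain or loss fitted against DMSO.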

Test [9] can be described thus: ATG_TGFb_CIS: Attagene CIS-FACTORIAL HepG2 Assay for human Transforming Growth Factor (TGF) (AID 2282967). The settings on record: HepG2 Attagene CIS TGFb reporter, mRNA transcription; actives raise or lower the signal. Summed up: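 HepG2 cells transiently transfected with cis-promoter-driven multiplexed reporter units; 24 h compound exposure. Reporter mRNA measured by RT-PCR, 6-FAM labeling, HpaI digestion and capillary electrophoresis; bidirectional fit versus DMSO baseline.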

The nature of test [10]: ATG_VDRE_CIS: Attagene CIS-FACTORIAL HepG2 Assay for human Vitamin D Receptor Element (VDRE) (AID 2282968). The settings on record: HepG2 VDRE cis-reporter transcription, actives raise or lower the signal. Summed up: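 Transfected HepG2 reporter cells, chemical treatment 24 h. RNA isolated, cDNA amplified with reporter-specific primers, products analysed by capillary electrophoresis. Endpoint fitted in both directions versus DMSO.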

Test [11] addresses X-box-binding protein 1 (Homo sapiens) (UniProt P17861). The test is described as follows: ATG_Xbp1_CIS: Attagene CIS-FACTORIAL HepG2 Assay for human X-box Binding Protein 1 (XBP1) (AID 2282972). The settings on record: HepG2 XBP1 cis-element reporter, Attagene multiplex; actives raise or lower the signal. In outline: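 Reporter transcripts were quantified by RT-PCR with fluorescent primer extension and capillary electrophoresis after 24 h chemical exposure. Cells: transiently transfected HepG2 carrying cis-regulated reporter constructs; data fitted bidirectionally relative to DMSO.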

The target in test [12] is Transcriptional activator Myb (Homo sapiens) (UniProt P10242). The test is described as follows: ATG_Myb_CIS: Attagene CIS-FACTORIAL HepG2 Assay for human Myeloblastosis (Myb) Proto-Oncogene Transcription Factor (AID 2282986). Conditions: HepG2 Attagene CIS-FACTORIAL Myb reporter transcription; actives raise or lower the signal. In outline:
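Reporter mRNA is quantified by RT-PCR and capillary electrophoresis 24 h after dosing HepG2 cells transfected with cis-regulated reporter units, which track endogenous transcription factor activity. Gain and loss of signal are fitted versus DMSO baseline.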

Test [13] addresses Nuclear respiratory factor 1 (Homo sapiens) (UniProt Q16656). The test can be described thus: ATG_NRF1_CIS: Attagene CIS-FACTORIAL HepG2 Assay for human Nuclear Respiratory Factor 1 (NRF1) Orphan Gene (AID 2282987). The settings on record: HepG2 NRF1 cis-element reporter, Attagene multiplex; actives raise or lower the signal. Summed up: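 Endogenous NRF1-driven reporter transcription in transfected HepG2 cells after 24 h treatment. Readout: RT-PCR products, 6-FAM labelled and resolved by capillary electrophoresis; changes fitted both directions relative to DMSO.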

A short description of test [14]: ATG_NFI_CIS: Attagene CIS-FACTORIAL HepG2 Assay for human Nuclear Factor I (NFI) (AID 2282989). The settings on record: HepG2 cis-regulatory reporter, NFI response element transcription; actives raise or lower the signal. In outline:
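HepG2 cells transiently transfected with cis-element-driven multiplexed reporter transcription units, dosed for 24 h. Reporter mRNA quantified by RT-PCR, fluorescent labelling, HpaI digestion and capillary electrophoresis; bidirectional fit versus DMSO baseline.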

Test [15] deals with Myc proto-oncogene protein (Homo sapiens) (UniProt P01106). The test can be described thus: ATG_Myc_CIS: Attagene CIS-FACTORIAL HepG2 Assay for human Myelocytomatosis (Myc) Proto-Oncogene Transcription Factor (AID 2282990). The settings on record: HepG2, Attagene cis-reporter transcription factor activity; actives raise or lower the signal. In outline:
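DMSO-normalised, bidirectionally fitted reporter mRNA signal. HepG2 cells transfected with cis reporter constructs, treated 24 h; transcripts detected by RT-PCR, 6-FAM primer extension and CE.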

In test [16] the target is Cellular tumor antigen p53 (Homo sapiens) (UniProt P04637). The test can be described thus: ATG_p53_CIS: Attagene CIS-FACTORIAL HepG2 Assay for human p53 Transcription Factor (AID 2282994). The settings on record: HepG2 p53 cis-element reporter, Attagene mRNA; actives raise or lower the signal. Summed up: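 Endogenous p53 activity read in transiently transfected HepG2 from a cis-element-driven reporter transcript after 24 h exposure. RNA reverse-transcribed, PCR-amplified, fluorescently labelled and sized by capillary electrophoresis; gain or loss fitted against DMSO baseline.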
Sequence of Cellular tumor antigen p53 (Homo sapiens) (P04637 whole entry, looked up): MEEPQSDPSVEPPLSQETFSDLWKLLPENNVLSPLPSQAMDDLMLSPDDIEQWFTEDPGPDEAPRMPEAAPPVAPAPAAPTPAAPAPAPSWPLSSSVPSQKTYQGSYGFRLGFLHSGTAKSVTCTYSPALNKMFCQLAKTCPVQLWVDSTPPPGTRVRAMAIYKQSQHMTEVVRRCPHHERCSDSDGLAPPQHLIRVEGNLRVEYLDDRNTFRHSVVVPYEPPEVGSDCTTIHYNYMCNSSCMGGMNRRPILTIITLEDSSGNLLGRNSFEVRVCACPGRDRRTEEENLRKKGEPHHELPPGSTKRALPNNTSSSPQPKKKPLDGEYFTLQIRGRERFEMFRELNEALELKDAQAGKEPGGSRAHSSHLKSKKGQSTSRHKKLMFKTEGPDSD

Test [17] concerns the target Nuclear receptor subfamily 1 group I member 2 (Homo sapiens) (UniProt O75469). The test can be described thus: ATG_PXR_TRANS: Attagene TRANS-FACTORIAL HepG2 Assay for human Pregnane X Receptor (PXR) (AID 2283008; active = hit-call score of the fitted dose curve at least 0.9, where 1 is the maximum). Summed up:
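Transactivation by exogenous PXR–GAL4 fusion measured as reporter transcript induction after 24 h compound treatment of transfected human HepG2 cells. Read-out via RT-PCR and capillary electrophoresis of labelled fragments, fitted upward relative to DMSO.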

The nature of test [18]: ATG_XTT_Cytotoxicity: Cytotoxicity Assessment in the Attagene TRANS-FACTORIAL HepG2 Assay (AID 2283584; active = hit-call score of the fitted dose curve at least 0.9, where 1 is the maximum). In outline: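 24 h chemical exposure of reporter-transfected HepG2; XTT signal loss vs DMSO indicates cytotoxicity.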
Test [19] deals with Cellular tumor antigen p53 (Homo sapiens) (UniProt P04637). The test is described as follows: TOX21_p53_BLA_p2_ratio: Tox21 HCT-116 p53 Agonism Beta-lactamase Assay, Ratio, Phase 2 (AID 2283592; active = hit-call score of the fitted dose curve at least 0.9, where 1 is the maximum). In outline:
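DMSO-normalized, positive-direction endpoint derived from the 460 nm/530 nm FRET ratio in HCT116 p53 beta-lactamase reporter cells exposed 16 h at 37C and loaded with CCF4-AM for 2 h.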

Test [20] concerns the target Hypoxia-inducible factor 1-alpha (Homo sapiens) (UniProt Q16665). The test can be described thus: ATG_HIF1a_CIS: Attagene CIS-FACTORIAL HepG2 Assay for human Hypoxia Inducible Factor 1 (HIF1A) (AID 2282951). Conditions: HepG2 Attagene cis-factorial HIF1a reporter transcription; actives raise or lower the signal. In outline:
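Activity is fitted in both directions relative to DMSO. Reporter transcripts are read by RT-PCR, fluorescent primer extension and capillary electrophoresis after 24 h chemical treatment. The cells are HepG2 carrying transiently transfected cis-element-driven reporter units responding to endogenous factors.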

Sequence of X-box-binding protein 1 (Homo sapiens) (P17861 whole entry, looked up): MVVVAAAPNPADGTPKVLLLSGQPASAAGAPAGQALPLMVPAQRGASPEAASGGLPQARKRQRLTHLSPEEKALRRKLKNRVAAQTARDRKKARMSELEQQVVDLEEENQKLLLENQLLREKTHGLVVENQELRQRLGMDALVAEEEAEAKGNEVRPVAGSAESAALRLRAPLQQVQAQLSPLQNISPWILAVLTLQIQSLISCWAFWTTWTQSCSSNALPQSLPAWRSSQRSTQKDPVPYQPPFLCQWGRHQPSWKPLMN
Sequence of Hypoxia-inducible factor 1-alpha (Homo sapiens) (Q16665 whole entry, looked up): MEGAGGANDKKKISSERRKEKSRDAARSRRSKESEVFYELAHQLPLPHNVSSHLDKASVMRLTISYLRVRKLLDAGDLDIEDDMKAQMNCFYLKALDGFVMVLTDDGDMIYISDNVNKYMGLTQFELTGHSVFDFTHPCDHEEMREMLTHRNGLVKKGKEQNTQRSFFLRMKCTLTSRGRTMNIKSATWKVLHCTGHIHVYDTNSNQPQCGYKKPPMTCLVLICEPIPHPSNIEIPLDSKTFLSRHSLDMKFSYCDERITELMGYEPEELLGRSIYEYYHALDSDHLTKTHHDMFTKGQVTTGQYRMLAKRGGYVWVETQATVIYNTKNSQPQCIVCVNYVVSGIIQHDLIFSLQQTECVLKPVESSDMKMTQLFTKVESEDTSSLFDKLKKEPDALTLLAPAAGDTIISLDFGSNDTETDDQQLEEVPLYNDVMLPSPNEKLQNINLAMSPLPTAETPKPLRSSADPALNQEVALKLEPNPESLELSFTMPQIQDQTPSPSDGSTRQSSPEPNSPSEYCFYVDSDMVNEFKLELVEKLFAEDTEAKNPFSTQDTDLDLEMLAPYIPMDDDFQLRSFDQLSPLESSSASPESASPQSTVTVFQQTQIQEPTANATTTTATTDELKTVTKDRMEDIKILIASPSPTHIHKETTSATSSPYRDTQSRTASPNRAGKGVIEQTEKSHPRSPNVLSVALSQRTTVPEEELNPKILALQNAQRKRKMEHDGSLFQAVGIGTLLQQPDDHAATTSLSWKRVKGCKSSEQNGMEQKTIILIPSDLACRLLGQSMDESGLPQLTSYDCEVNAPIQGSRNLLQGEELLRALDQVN
Sequence of Transcriptional activator Myb (Homo sapiens) (P10242 whole entry, looked up): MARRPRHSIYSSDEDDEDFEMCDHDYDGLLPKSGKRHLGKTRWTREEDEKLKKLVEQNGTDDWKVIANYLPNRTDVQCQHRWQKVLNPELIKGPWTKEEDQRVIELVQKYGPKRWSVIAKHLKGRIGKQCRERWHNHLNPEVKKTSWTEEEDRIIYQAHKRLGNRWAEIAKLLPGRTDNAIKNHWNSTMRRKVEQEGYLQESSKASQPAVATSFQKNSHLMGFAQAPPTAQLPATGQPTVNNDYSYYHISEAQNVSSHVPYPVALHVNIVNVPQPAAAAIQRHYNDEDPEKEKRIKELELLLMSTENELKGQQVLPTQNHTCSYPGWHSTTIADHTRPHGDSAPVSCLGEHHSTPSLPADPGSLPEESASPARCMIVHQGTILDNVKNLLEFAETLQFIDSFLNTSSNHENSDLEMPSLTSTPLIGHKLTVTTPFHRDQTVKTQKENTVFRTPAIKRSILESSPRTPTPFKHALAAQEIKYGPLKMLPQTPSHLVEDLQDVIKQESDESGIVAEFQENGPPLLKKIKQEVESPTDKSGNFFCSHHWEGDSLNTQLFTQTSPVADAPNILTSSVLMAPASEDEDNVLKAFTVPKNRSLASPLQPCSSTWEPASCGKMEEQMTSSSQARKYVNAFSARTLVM
Sequence of Nuclear receptor subfamily 1 group I member 2 (Homo sapiens) (O75469 whole entry, looked up, the tested form may be a part): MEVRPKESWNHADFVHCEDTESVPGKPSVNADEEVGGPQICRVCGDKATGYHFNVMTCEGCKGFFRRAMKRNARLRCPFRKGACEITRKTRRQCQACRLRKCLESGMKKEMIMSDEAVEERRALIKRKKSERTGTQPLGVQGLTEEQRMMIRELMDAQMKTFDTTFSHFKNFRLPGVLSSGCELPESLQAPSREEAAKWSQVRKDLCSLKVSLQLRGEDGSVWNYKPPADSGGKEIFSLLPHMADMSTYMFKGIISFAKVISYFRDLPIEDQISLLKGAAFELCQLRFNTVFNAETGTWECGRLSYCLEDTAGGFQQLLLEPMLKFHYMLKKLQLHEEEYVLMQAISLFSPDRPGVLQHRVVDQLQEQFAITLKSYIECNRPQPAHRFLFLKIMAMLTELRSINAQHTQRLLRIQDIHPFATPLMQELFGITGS
Sequence of Nuclear respiratory factor 1 (Homo sapiens) (Q16656 whole entry, looked up): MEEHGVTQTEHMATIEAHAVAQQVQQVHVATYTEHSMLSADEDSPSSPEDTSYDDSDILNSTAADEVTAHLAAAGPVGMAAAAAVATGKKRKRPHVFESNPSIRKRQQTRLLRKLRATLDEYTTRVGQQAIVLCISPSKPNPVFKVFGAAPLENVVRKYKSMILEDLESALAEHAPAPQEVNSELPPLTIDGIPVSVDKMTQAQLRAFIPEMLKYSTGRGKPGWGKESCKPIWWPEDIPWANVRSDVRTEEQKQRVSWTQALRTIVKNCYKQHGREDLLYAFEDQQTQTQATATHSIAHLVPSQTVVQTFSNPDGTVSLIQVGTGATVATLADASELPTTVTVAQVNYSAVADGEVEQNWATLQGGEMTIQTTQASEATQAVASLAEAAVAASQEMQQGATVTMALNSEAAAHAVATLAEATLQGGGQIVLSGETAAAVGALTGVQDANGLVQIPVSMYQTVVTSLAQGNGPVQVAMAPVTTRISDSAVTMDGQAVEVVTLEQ
Sequence of Transcription factor E2F1 (Homo sapiens) (Q01094 whole entry, looked up): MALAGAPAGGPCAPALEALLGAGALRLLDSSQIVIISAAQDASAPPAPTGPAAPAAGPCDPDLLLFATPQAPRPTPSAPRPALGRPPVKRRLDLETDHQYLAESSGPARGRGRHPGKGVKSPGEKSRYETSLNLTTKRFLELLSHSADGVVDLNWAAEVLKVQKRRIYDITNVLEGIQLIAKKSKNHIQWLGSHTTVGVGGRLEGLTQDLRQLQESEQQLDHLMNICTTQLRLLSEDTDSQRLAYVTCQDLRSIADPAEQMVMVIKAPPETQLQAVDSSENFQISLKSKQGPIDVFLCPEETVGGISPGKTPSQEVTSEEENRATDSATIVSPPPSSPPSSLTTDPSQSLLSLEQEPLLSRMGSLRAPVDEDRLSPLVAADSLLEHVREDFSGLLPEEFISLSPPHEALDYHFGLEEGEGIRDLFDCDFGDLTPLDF
Sequence of Myc proto-oncogene protein (Homo sapiens) (P01106 whole entry, looked up): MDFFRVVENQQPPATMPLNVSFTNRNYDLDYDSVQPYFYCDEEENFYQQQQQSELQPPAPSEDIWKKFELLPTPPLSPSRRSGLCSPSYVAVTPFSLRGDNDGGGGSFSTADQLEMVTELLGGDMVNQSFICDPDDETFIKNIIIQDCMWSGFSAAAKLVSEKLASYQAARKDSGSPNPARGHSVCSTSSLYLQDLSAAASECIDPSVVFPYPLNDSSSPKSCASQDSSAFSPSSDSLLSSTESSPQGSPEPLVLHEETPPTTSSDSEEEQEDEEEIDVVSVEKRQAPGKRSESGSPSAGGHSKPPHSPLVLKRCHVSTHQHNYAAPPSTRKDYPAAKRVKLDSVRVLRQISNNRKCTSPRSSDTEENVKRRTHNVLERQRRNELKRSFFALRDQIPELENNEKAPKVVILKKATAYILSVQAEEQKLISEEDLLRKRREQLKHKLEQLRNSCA

As to `CC(C)(Oc1ccc(Cl)cc1)C(=O)O`, the compound was called inactive in test [1], in test [2], in [3], in test [4], in test [5] and in test [6]. For the same compound, the compound was classed as inactive in test [7], in [8], in [9], in [10], in test [11] and in [12]. For the same compound, the outcome in test [13], in [14], in test [15], in [16], in [17] and in [18] was inactive. For the same compound, the outcome in test [19] was inactive.

Take `O=C(O)c1cc(Cl)cc(Cl)c1O`: the compound was called inactive in test [2], in test [4], in [6], in test [20], in test [8] and in [9]. In addition, the compound was called inactive in [10], in [11], in test [12], in [13], in test [14] and in test [15]. The result in [16], in [17], in test [18] and in test [19] was inactive.

For `[O-][n+]1ccc(Cl)cc1`, the compound was called inactive in [1], in test [2], in test [3], in test [4], in [5] and in test [6]. Further, the outcome in [7], in [20], in test [8], in test [9], in test [10] and in test [11] was inactive. For the same compound, the outcome in test [12], in test [13], in test [14], in test [15], in test [16] and in [17] was inactive. The compound was called inactive in test [18] and in [19].

Take `CC1=C(CC=O)C(C)(C)CCC1`: the result in [1], in test [3], in test [4], in [5], in test [6] and in test [20] was inactive. Moreover, the outcome in test [8], in [9], in test [10], in test [11], in [12] and in test [13] was inactive. Besides, the outcome in test [14], in [15], in test [16] and in test [19] was inactive. The half-maximal activity concentration (AC50) in test [17] is 1380 nM (active).

Take `Cc1cc(-n2nc3ccc(Cl)cc3n2)c(O)c(C(C)(C)C)c1`: the result in test [1], in test [2], in [3], in [4], in test [5] and in [6] was inactive. The compound was called inactive in [7], in test [20], in [8], in test [9], in test [10] and in [11]. Besides, the result in [12], in test [13], in [14], in test [15], in test [16] and in test [17] was inactive. In addition, the outcome in [18] and in test [19] was inactive.

`C[Si](C)(C)O[Si](C)(C)O[Si](C)(C)C`: the outcome in test [1], in test [2], in test [3], in test [4], in [6] and in test [7] was inactive. For the same compound, the result in [20], in [8], in test [9], in test [10], in test [12] and in [13] was inactive. The result in test [14], in [15], in test [16], in test [17], in [18] and in test [19] was inactive.

For the compound `OCCN(CCO)c1cccc(Cl)c1`, the compound was classed as inactive in test [1], in [2], in [3], in test [4], in test [5] and in [6]. In addition, the outcome in test [7], in [20], in test [8], in [9], in test [10] and in test [12] was inactive. In addition, the result in test [13], in test [14], in test [15], in test [16], in test [17] and in test [18] was inactive. Besides, the outcome in [19] was inactive.

Turning to `CCCCn1cc[n+](C)c1`, the result in test [2], in test [3], in test [5], in test [6], in test [7] and in test [20] was inactive. The compound was called inactive in test [8], in [9], in test [11], in test [12], in test [13] and in test [14]. Also, the compound was called inactive in test [15], in [17] and in [18].

Values taken from PubChem BioAssay (EPA / NIEHS).
